The list is not random: actives were taken first. Their share in the collection is about 6.6%.
Bead autofluor: counter-screen for toxin protease inhibitors: compound fluorescence | 360,000 tested, 3.1% active | compound autofluorescence counterscreen, microsphere flow cytometry; stronger effect = higher value | fluorescence intensity (no concentration beside the values); in the data active = fluorescence intensity above about 16000; inconclusive = no clear call, values can overlap the other calls
BoNT-F LC inh: BoNT/F light chain protease inhibitors, primary screen, biochemical, flow cytometry, MLPCN library; Botulinum neurotoxin type F light chain protease (Clostridium botulinum); Multiplex microsphere protease cleavage assay; inhibition, % at 10 µM; 360,000 tested, 0.22% active; in the data active = inhibition above about 35%, passing the limit was not always enough; inconclusive = no clear call, values can overlap the other calls; also: plate controls were buffer without enzyme for full effect and enzyme alone for no effect
GDH-TPI counter: GDH-TPI coupling enzyme inhibitors, primary screen, artefact control for M. tuberculosis FBA inhibitor project, biochemical, absorbance, full deck | GDH-TPI coupled enzyme counterscreen, NADH absorbance | 360,000 tested, 1.2% active | inhibition, % at 4.8 µM; in the data active = inhibition above about 30%;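 also: 0% = DMSO wells and 100% = wells lacking the enzyme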
Anthrax LF prot: Bacillus anthracis LF protease inhibitors, primary screen, biochemical, multiplex microsphere, MLPCN library; inhibition, % at 10 µM; 360,000 tested, 0.12% active; multiplex microsphere protease cleavage assay; also: plate controls were buffer without enzyme for full effect and enzyme alone for no effect
BoNT-A LC inh2: BoNT/A light chain protease inhibitors, primary screen, biochemical, flow cytometry, MLPCN library | 360,000 tested, 0.17% active | AID 588499, 2011 | multiplex microsphere protease substrate cleavage | Botulinum neurotoxin type A light chain protease (Clostridium botulinum A str. ATCC 3502) | inhibition, % at 10 µM; also: plate controls were buffer without enzyme for full effect and enzyme alone for no effect
Mtb FBA inh: Mtb FBA enzyme inhibitors, primary screen, biochemical, fluorescence, strain H37Rv | Fructose-bisphosphate aldolase (Mycobacterium tuberculosis (strain ATCC 25618 / H37Rv)), … | inhibition, % at 1 µM | purified M. tuberculosis FBA, fluorescence read-out | AID 588726, 2011 | 360,000 tested, 2.3% active; in the data active = inhibition above about 27%;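 also: 0% = vehicle and 100% = reference inhibitor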
* = called active by the depositor; ? = inconclusive; · = not tested or not shown; + = active, no number. Rule as the data show it, unless noted: active = inhibition above about 30%; inconclusive = no clear call, values can overlap the other calls; inactive = below that.

SMILES | Bead autofluor | BoNT-F LC inh | GDH-TPI counter | Anthrax LF prot | BoNT-A LC inh2 | Mtb FBA inh
COc1cc(C(=O)N2CCC(NC(=O)C(Cc3ccccc3C)NC(C)=O)CC2)cc(OC)c1OC (stereo unspecified) | 21354* | -2 | -4 | 1 | ? | 2
COc1ccc2[nH]c3c(c2c1)CCN1C(=O)N([C@@H](C)C(=O)NC2CCCCC2C)C(=O)[C@]31C (stereo partly specified) | 5319 | -4 | 1 | -7 | 1 | -1
CCc1nnc2sc(-c3ccc(NC(=O)c4ccc5c(c4)OCCO5)cc3)nn12 | 2876 | -2 | 19 | 0 | 1 | 0
O=c1[nH]c(=S)n(C2CCCCC2)c(O)c1C=NCCN1CCOCC1 | · | · | 45* | · | · | -7
COc1ccc(C2=NN(C(=O)CN3CCCCC3)C(c3ccc(OC)cc3)C2)cc1 (stereo unspecified) | 4424 | ? | 9 | -2 | ? | 1
COc1ccc2oc(=O)c(C(=O)NC3CCCCCC3)cc2c1 | 4439 | -21 | 17 | 0 | 0 | 10
O=S(=O)(NCC1CCCO1)c1ccc(S(=O)(=O)N(Cc2ccc(F)cc2)C2CCCCC2)cc1 (stereo unspecified) | 21632* | 5 | 7 | 0 | 2 | 2
COC(=O)C1(C)NC(c2cccc(C)c2)C2C(=O)N(c3ccccc3)C(=O)C21 (stereo unspecified) | 3420 | 2 | 0 | -1 | 0 | -2
COc1ccc(-c2n[nH]c(=S)n2Cc2ccco2)cc1 | 21139* | -5 | -9 | -2 | -3 | 2
CC(C)=CCC[C@H](C)C[C@@H]1Cc2[nH][nH]c(=O)c2[C@@H](c2ccc(F)cc2)O1 | 5999 | -13 | · | -2 | 0 | ·
CCNC(=O)CSc1nnc(-c2ccc(OC)cc2)n1CC(C)C | 21420* | 2 | 8 | -10 | 3 | -1
COc1cc(OC)cc(C(=O)Nc2cc(-c3cn4cccnc4n3)ccc2C)c1 | 4155 | -3 | 11 | -3 | 0 | +
COc1cc(/C=C\C(=O)NCc2ccc3c(c2)cc(C)n3C)cc(OC)c1OC | 2962 | -120 | 3 | -80 | 68* | -2
COc1ccccc1N1CCN(C(=O)CCn2c(=O)[nH]c3ccccc3c2=O)CC1 | 22600* | -2 | 6 | -1 | ? | 0
COc1ccc(-n2c(=S)[nH]c3sc(-c4ccccc4)cc3c2=O)c(OC)c1 | 3862 | 11 | 21 | 6 | 0 | 2
CCCCc1nnc(NC(=O)c2ccc3[nH]c(=O)c(=O)[nH]c3c2)s1 | 4525 | -6 | 46* | 2 | -2 | 18
O=C(COC(=O)c1ccccc1Br)NCCC1=CCCCC1 | 4595 | 24 | -2 | 0 | 2 | 0
CCn1c(CNc2cccc(C(F)(F)F)c2)n[nH]c1=S | 2554 | -3 | -5 | -1 | 0 | 0
O=C(CN1CCN(Cc2ccccc2)CC1)c1ccc(Br)cc1 | 21164* | -5 | -2 | 4 | 0 | 0
CCCOc1cccc(-c2cc(C(=O)NNC(=S)NCC)c3ccccc3n2)c1 | 24056* | -4 | 22 | -3 | -3 | 8
COc1ccc(-c2c(C(F)(F)F)oc3c(CN4CCN(C)CC4)c(O)ccc3c2=O)cc1 | 2869 | 7 | 21 | 2 | 0 | -6
CCOC(=O)CNC(=O)COc1ccc(Cl)cc1Br | 23269* | -4 | -6 | -2 | 0 | 0
Cc1csc(NC(=O)CCCSc2nc3ccccc3s2)n1 | 21652* | 2 | -6 | -3 | 1 | 1
CC(=O)Nc1ccc(Nc2ncnc3c2cnn3-c2ccccc2)cc1 | 23123* | -2 | 23 | 2 | ? | 0
Cc1cnn(CCC(=O)NNC(=S)Nc2cccc(Cl)c2)c1 | 21961* | 6 | 7 | 0 | 3 | 2
SMILES | Bead autofluor | BoNT-F LC inh | GDH-TPI counter | Anthrax LF prot | BoNT-A LC inh2 | Mtb FBA inh
CCOc1ccccc1CNn1cnnc1SCC(=O)NC(C)(C)C | 3701 | -6 | -7 | -7 | 0 | 2
O=S(=O)(c1ccccc1)N1CCN(C(=S)NC2CCCC2)CC1 | 4430 | -2 | 10 | 2 | -1 | 1
CCOC(=O)c1c(C)c(C(=O)NCc2cccs2)c(C)n1C | 17882* | -9 | 6 | -7 | -8 | 5
O=C(/C=C/c1ccccc1)NC(=S)NNC(=O)Cc1cccs1 | 4602 | 4 | 7 | -2 | -1 | 5
CC(C)OC(=O)CSc1nnc2c(n1)[nH]c1ccc(F)cc12 | 2565 | 0 | 0 | 0 | 0 | -2
Cc1ccc2nc(C3CCN(C(=O)c4ccco4)CC3)[nH]c2c1 | 23117* | -1 | -5 | -2 | 0 | -2
CSCCC(NC(=O)OC(C)(C)C)C(=O)NC(C(=O)NC(CC(C)C)C(N)=O)C(C)C (stereo unspecified) | 9295 | 72* | 14 | 11 | 2 | 3
CCC(Oc1ccccc1)C(=O)NC1C(=O)N2C1SC(C)(C)C2C(=O)O (stereo unspecified) | 2405 | -1 | 2 | -1 | 0 | 0
CC1(C(=O)NS(=O)(=O)c2ccccc2Cl)CCN1C(=O)c1ccccc1CCc1ccccc1 (stereo unspecified) | 3583 | -1 | 3 | 0 | -1 | -2
CC(C)NC(=O)c1ccccc1NC(=O)c1ccccc1N(C)S(C)(=O)=O | 9623 | -36 | -1 | -4 | -4 | 1
c1ccc(CN2CCC3CC2c2c3cccc2N2CCOCC2)cc1 (stereo unspecified) | 6316 | -9 | · | 1 | 0 | 6
CC(/C=C/c1ccc2c(c1)OCO2)=N\NC(=O)C(O)c1ccccc1 (stereo unspecified) | 3790 | ? | 28 | -14 | -1 | -1
O=C(NCCn1ccc2ccccc21)C1CCCCC1 | 5958 | -5 | -1 | -1 | 1 | -2
O=C(NC(NCc1ccccn1)(C(F)(F)F)C(F)(F)F)c1ccco1 | 22419* | 0 | -6 | 2 | 0 | 2
COc1ccccc1-n1cnnc1SCC(=O)c1cc(C)n(Cc2cccs2)c1C | 17083* | -1 | 10 | -1 | -1 | 0
O=C1C(c2ccc(F)cc2)N(CC2COc3ccccc3O2)C(=O)CN1C1CCCCC1 (stereo unspecified) | 10837 | 8 | 2 | -3 | 0 | 1
Cc1nnc(SCCn2c(Br)nc3c2c(=O)n(C)c(=O)n3C)s1 | 5889 | -17 | 5 | -7 | -1 | 0
CCc1nnc(NC(=O)CSc2nnc(-c3ccccc3O)n2CC)s1 | 25104* | -3 | -2 | 0 | -4 | 0
CCOc1ccc(C(=O)NCc2ccccc2OC)cc1 | 10148 | 3 | 11 | 1 | -1 | 3
O=C(CC(C(=O)N1CCc2ccccc21)n1ccnc1)NCc1ccccc1 (stereo unspecified) | 18019* | 9 | -12 | -5 | 10 | 1
CNC(=O)COC(=O)c1ccc(-c2nc3ccccc3s2)s1 | 7684 | 13 | 57* | 4 | 1 | 19
CS(=O)(=O)Nc1ccccc1C(=O)Nc1ccccc1Cl | 2298 | -1 | 14 | -4 | -1 | 20

Source: PubChem
